Several values for one entry are separate records, joined by “and”; a condition that tells them apart may be missing. Equal values may be shown once. Screen size: about 5,500 compounds; about 2,000 (36%) were called active. Another 18% or so got no clear call; they are omitted. No stated cut-off is given here; in the data, active means normalized growth mostly below about 0.91 (no sharp cut-off); inconclusive means no clear call, values can overlap the other calls; inactive means mostly above about 0.92. The list shows a part of the results.
Test: chemical genetic growth profiling, strain panel (AID 1159580);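 further: tested at 20 µM; growth read once vehicle control cultures reached saturation at 30 °C; 1 = growth at the plate median or of vehicle wells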
Conditions: S. cerevisiae deletion strains, growth OD

## O=C(O)c1ccccc1-c1c2cc(Br)c(=O)cc-2oc2[c]([Hg])c(O)c(Br)cc12
Locus YAL013W, strain DEP1, stronger effect = lower value
  normalized growth: 0.0843 (active)
Locus YAL021C, strain ccr4, stronger effect = lower value
  normalized growth: 1.01 (inactive)
Locus YAL026C, strain drs2, stronger effect = lower value
  normalized growth: 1.04 (inactive)
Locus YAL030W, strain snc1, stronger effect = lower value
  normalized growth: 1.03 (inactive)
Locus YBL061C, strain skt5, stronger effect = lower value
  normalized growth: 1.04 (inactive)
Locus YBR009C, strain hhf1, stronger effect = lower value
  normalized growth: 1.03 (inactive)
Locus YBR021W, strain FUR4, stronger effect = lower value
  normalized growth: 0.61 (active)
Locus YBR023C, strain chs3, stronger effect = lower value
  normalized growth: 1.04 (inactive)
Locus YBR171W, strain sec66, stronger effect = lower value
  normalized growth: 1.06 (inactive)
Locus YBR229C, strain ROT2, stronger effect = lower value
  normalized growth: 0.972 (inactive)
Locus YBR231C, strain swc5, stronger effect = lower value
  normalized growth: 1.04 (inactive)
Locus YBR279W, strain paf1, stronger effect = lower value
  normalized growth: 0.594 (active)
Locus YCL011C, strain gbp2, stronger effect = lower value
  normalized growth: 1.05 (inactive)
Locus YCL016C, strain dcc1, stronger effect = lower value
  normalized growth: 1.06 (inactive)
Locus YCL029C, strain bik1, stronger effect = lower value
  normalized growth: 0.996 (inactive)
Locus YCR088W, strain abp1, stronger effect = lower value
  normalized growth: 1.03 (inactive)
Locus YDL005C, strain med2, stronger effect = lower value
  normalized growth: 1.02 (inactive)
Locus YDL035C, strain GPR1, stronger effect = lower value
  normalized growth: 0.453 (active)
Locus YDL040C, strain nat1, stronger effect = lower value
  normalized growth: 1.05 (inactive)
Locus YDL074C, strain BRE1, stronger effect = lower value
  normalized growth: 0.866 (inactive)
Locus YDL101C, strain DUN1, stronger effect = lower value
  normalized growth: 0.936 (inactive)
Locus YDL134C, strain PPH21, stronger effect = lower value
  normalized growth: 0.102 (active)
Locus YDL185W, strain tfp1, stronger effect = lower value
  normalized growth: 0.622 (active)
Locus YDL192W, strain arf1, stronger effect = lower value
  normalized growth: 0.0635 (active)
Locus YDR001C, strain nth1, stronger effect = lower value
  normalized growth: 1.04 (inactive)
Locus YDR069C, strain doa4, stronger effect = lower value
  normalized growth: 1.02 (inactive)
Locus YDR101C, strain arx1, stronger effect = lower value
  normalized growth: 1.01 (inactive)
Locus YDR137W, strain rgp1, stronger effect = lower value
  normalized growth: 1.2 [resistant] (active)
Locus YDR150W, strain NUM1, stronger effect = lower value
  normalized growth: 0.732 (active)
Locus YDR159W, strain sac3, stronger effect = lower value
  normalized growth: 1.05 (inactive)
Locus YDR162C, strain NBP2, stronger effect = lower value
  normalized growth: 0.736 (active)
Locus YDR195W, strain ref2
  normalized growth: 0.982 (inactive)
Locus YDR297W, strain sur2, stronger effect = lower value
  normalized growth: 1.04 (inactive)
Locus YDR318W, strain mcm21, stronger effect = lower value
  normalized growth: 0.07 (active)
Locus YDR334W, strain swr1, stronger effect = lower value
  normalized growth: 1.03 (inactive)
Locus YDR335W, strain msn5, stronger effect = lower value
  normalized growth: 1.03 (inactive)
Locus YDR388W, stronger effect = lower value
  normalized growth: 0.0603 (active)
Locus YDR392W, strain spt3, stronger effect = lower value
  normalized growth: 0.796 (inactive)
Locus YDR502C, strain sam2, stronger effect = lower value
  normalized growth: 0.814 (active)
Locus YEL003W, strain gim4, stronger effect = lower value
  normalized growth: 1.02 (inactive)
Locus YEL037C, strain rad23, stronger effect = lower value
  normalized growth: 1.03 (inactive)
Locus YEL061C, strain CIN8 (second series), stronger effect = lower value
  normalized growth: 1.05 (inactive)
Locus YEL061C, strain CIN8, stronger effect = lower value
  normalized growth: 0.984 (inactive)
Locus YER015W, strain faa2, stronger effect = lower value
  normalized growth: 1.04 (inactive)
Locus YER016W, strain bim1, stronger effect = lower value
  normalized growth: 1.06 (inactive)
Locus YER110C, stronger effect = lower value
  normalized growth: 0.655 (active)
Locus YER111C, strain swi4, stronger effect = lower value
  normalized growth: 1.03 (inactive)
Locus YER155C, strain BEM2 (second series), stronger effect = lower value
  normalized growth: 1.03 (inactive)
Locus YER155C, strain BEM2, stronger effect = lower value
  normalized growth: 1.02 (inactive)
Locus YER167W, strain BCK2, stronger effect = lower value
  normalized growth: 0.0686 (active)
Locus YFR010W, strain ubp6, stronger effect = lower value
  normalized growth: 1.02 (inactive)
Locus YGL078C, strain dbp3, stronger effect = lower value
  normalized growth: 0.0613 (active)
Locus YGL086W, strain mad1, stronger effect = lower value
  normalized growth: 0.0593 (active)
Locus YGL167C, strain pmr1, stronger effect = lower value
  normalized growth: 1.06 (inactive)
Locus YGL173C, strain kem1, stronger effect = lower value
  normalized growth: 0.973 (inactive)
Locus YGL227W, strain vid30, stronger effect = lower value
  normalized growth: 1.05 (inactive)
Locus YGL240W, strain doc1, stronger effect = lower value
  normalized growth: 1 (inactive)
Locus YGL248W, strain PDE1, stronger effect = lower value
  normalized growth: 0.0521 (active)
Locus YGL253W, strain hxk2, stronger effect = lower value
  normalized growth: 1.02 (inactive)
Locus YGR078C, strain PAC10, stronger effect = lower value
  normalized growth: 0.369 (active)
Locus YGR135W, strain pre9, stronger effect = lower value
  normalized growth: 0.0708 (active)
Locus YGR229C, strain SMI1, stronger effect = lower value
  normalized growth: 0.106 (active)
Locus YGR252W, strain gcn5, stronger effect = lower value
  normalized growth: 0.178 (active)
Locus YHR013C, strain ard1, stronger effect = lower value
  normalized growth: 0.121 (active)
Locus YHR027C, strain rpn1, stronger effect = lower value
  normalized growth: 1.01 (inactive)
Locus YHR030C, strain SLT2, stronger effect = lower value
  normalized growth: 0.146 (active) and 0.163 (active)
Locus YHR079C, strain IRE1 (second series), stronger effect = lower value
  normalized growth: 0.884 (active)
Locus YHR079C, strain IRE1, stronger effect = lower value
  normalized growth: 0.406 (active)
Locus YHR094C, strain hxt1, stronger effect = lower value
  normalized growth: 0.0904 (active)
Locus YHR129C, strain ARP1, stronger effect = lower value
  normalized growth: 0.939 (inactive)
Locus YHR142W, strain chs7, stronger effect = lower value
  normalized growth: 0.951 (inactive)
Locus YHR200W, strain rpn10, stronger effect = lower value
  normalized growth: 0.0659 (active)
Locus YIL066C, strain RNR3, stronger effect = lower value
  normalized growth: 0.0637 (active)
Locus YIL073C, strain SPO22, stronger effect = lower value
  normalized growth: 0.127 (active)
Locus YIL125W, strain kgd1, stronger effect = lower value
  normalized growth: 0.0621 (active)
Locus YIR030C, strain dcg1, stronger effect = lower value
  normalized growth: 1 (inactive)
Locus YJL092W, strain hpr5, stronger effect = lower value
  normalized growth: 1.04 (inactive)
Locus YJL095W, strain BCK1 (second series), stronger effect = lower value
  normalized growth: 1.03 (inactive)
Locus YJL095W, strain BCK1, stronger effect = lower value
  normalized growth: 0.834 (inactive) and 0.144 (active)
Locus YJL115W, strain asf1, stronger effect = lower value
  normalized growth: 1.03 (inactive)
Locus YJL129C, strain trk1, stronger effect = lower value
  normalized growth: 1.12 (inactive)
Locus YJL134W, strain LCB3, stronger effect = lower value
  normalized growth: 1.02 (inactive)
Locus YJL154C, strain vps35, stronger effect = lower value
  normalized growth: 1.04 (inactive)
Locus YJL164C, strain tpk1, stronger effect = lower value
  normalized growth: 1.01 (inactive)
Locus YJL166W, strain qcr8, stronger effect = lower value
  normalized growth: 1.02 (inactive)
Locus YJL168C, strain set2, stronger effect = lower value
  normalized growth: 0.0944 (active)
Locus YJL187C, strain SWE1 (second series), stronger effect = lower value
  normalized growth: 0.955 (inactive)
Locus YJL187C, strain SWE1, stronger effect = lower value
  normalized growth: 1.01 (inactive)
Locus YJR043C, strain POL32, stronger effect = lower value
  normalized growth: 0.868 (inactive)
Locus YJR066W, strain TOR1, stronger effect = lower value
  normalized growth: 0.439 (active)
Locus YJR075W, strain HOC1, stronger effect = lower value
  normalized growth: 0.946 (inactive)

— PubChem BioAssay AID1159580 (chemical genetic matrix, 2015)
